Cav32 inh – blocks human Cav3.2 T-type calcium channel; AID 449739; B-score at 10 µM; Cav3.2-expressing cells, Fluo-4 calcium fluorescence FDSS; active compounds read low; actives 4% (n = 100,000); O95180;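 active = single-dose well whose peak fluorescence ratio is a statistical outlier from its plate by either plate-standardised score or position-corrected B-score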
CYP2C19 activ – increases human CYP2C19 enzyme activity; recombinant CYP2C19, luciferin-H EGE luminescence; active compounds read high; 0 = fully inhibited enzyme, 1 = untreated enzyme; activation factor at 5 µM; 96,000 tested, under 10 active; AID 1025;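 active = activation factor of at least 2 at 5 µM in the primary screen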
Target sequence (P33261 whole entry, looked up): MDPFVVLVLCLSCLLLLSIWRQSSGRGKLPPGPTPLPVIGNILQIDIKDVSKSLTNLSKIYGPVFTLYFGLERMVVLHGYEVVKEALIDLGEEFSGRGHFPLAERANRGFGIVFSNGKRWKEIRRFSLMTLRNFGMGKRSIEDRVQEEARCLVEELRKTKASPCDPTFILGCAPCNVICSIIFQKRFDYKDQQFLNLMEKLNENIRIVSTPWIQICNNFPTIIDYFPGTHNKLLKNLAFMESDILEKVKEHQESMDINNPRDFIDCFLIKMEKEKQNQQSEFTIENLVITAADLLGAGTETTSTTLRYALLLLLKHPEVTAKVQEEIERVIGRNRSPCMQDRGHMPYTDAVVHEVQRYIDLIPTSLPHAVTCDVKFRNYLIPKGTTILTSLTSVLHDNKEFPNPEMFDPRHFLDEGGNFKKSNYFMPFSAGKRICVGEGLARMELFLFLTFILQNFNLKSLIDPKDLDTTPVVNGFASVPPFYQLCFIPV
CYP2C9 act – activators of human CYP2C9. recombinant CYP2C9, luciferin-H conversion, luminescence; active compounds read high; factor 1 = untreated enzyme, 0 = blocked. actives 1.4% (n = 96,000). activation factor at 5 µM;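 active = activation factor of 2 or more for CYP2C9 at a 5 µM dose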
CYP2C19 inhib – inhibitors of human CYP2C19; P33261; CYP2C19 Supersomes, luciferin-H EGE luminescence, 30 min; inhibition, % at 5 µM; actives 21% (n = 96,000); AID 778;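 active = CYP2C19 inhibition above a set limit at 5 µM in the primary screen, cut at about 50% in these data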
CYP2C9 inhib – blocks human cytochrome P450 2C9; P11712; CYP2C9 Supersomes, luciferin-H conversion, luminescence; inhibition, % at 5 µM; actives 20% (n = 96,000); AID 777;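 active = blocking of liver enzyme CYP2C9 beyond about 50% at 5 µM, limit read from the data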
Each line names hits and unclear results; the compound was inactive in the other large screens. Rows were chosen to be rich in hits. Some 27% of all compounds tested hit in one or more screens of this group.

COc1ccc(CNC(=O)CCCOc2cc(=O)n(C)c3ccccc23)cc1	CYP2C19 inhib 91.7, CYP2C9 inhib 77.6
Cc1c(C(=O)N2CCCCC2)sc(NC(=O)C23CC4CC(CC(C4)C2)C3)c1C#N	none (no result: CYP2C19 activ, CYP2C9 act, CYP2C19 inhib, CYP2C9 inhib)
CCO[C@@H]1OC(C(=O)N2CCN(Cc3ccc4c(c3)OCO4)CC2)=C[C@H](C2CC2)[C@H]1CCCO	none (no result: CYP2C19 activ, CYP2C9 act, CYP2C19 inhib, CYP2C9 inhib)
CCC1Oc2ccc(C)cc2N(CC(=O)N(Cc2cccnc2)Cc2ccc(C)o2)C1=O (stereo not drawn)	CYP2C19 inhib 72, CYP2C9 inhib 63
COc1cc(S(=O)(=O)N2CCN=C2c2ccccc2)ccc1F	CYP2C19 inhib 74.3 (no result: Cav32 inh)
CC12CCC(C(=O)NCCCn3ccnc3)(OC1=O)C2(C)C (stereo not drawn)	CYP2C19 inhib 76
COC(=O)c1cc2oc3ccccc3c2n1CC(=O)N1CCCc2ccccc21	none
CC(C)c1ccc(NC(=O)CN(Cc2ccccc2)S(C)(=O)=O)cc1	none (no result: CYP2C19 activ, CYP2C9 act, CYP2C19 inhib, CYP2C9 inhib)
Cn1cccc1CC(=O)N/N=C\c1c2ccccc2cc2ccccc12	CYP2C19 inhib 52
CC1CCCCN1C(=O)Cn1c(=O)n(CCC(=O)NCc2ccco2)c(=O)c2sccc21 (stereo not drawn)	none
CCOc1ccc(N=c2oc3cc(O)ccc3cc2C(=O)NCC2CCCO2)cc1 (stereo not drawn)	none
O=C(NCCCN=C1NS(=O)(=O)c2ccccc21)c1ccc(S(=O)(=O)N2CCCCC2)cc1	CYP2C9 inhib 54 (no result: Cav32 inh)
CCCCCn1c(Sc2nc3ccccc3s2)nc2c1c(=O)[nH]c(=O)n2C	CYP2C9 inhib 51
O=C(c1ccc(S(=O)(=O)N2CCCCCC2)cc1)N1CCN(c2ccccn2)CC1	CYP2C9 inhib 69.4
CCN(CC)CCNC(=O)Cn1c(C)cc2ccccc2c1=O	none
Cn1ccnc1SCC(=O)Nc1ccc(Oc2ccccc2)cc1	CYP2C19 inhib 88.2, CYP2C9 inhib 71.4
O=C1NC2CCc3nc4ccccc4c(=O)n3C2=Nc2ccccc21 (stereo not drawn)	none (no result: CYP2C19 activ, CYP2C9 act, CYP2C19 inhib, CYP2C9 inhib)
N#Cc1cn(CC(=O)N2CCCC2)c2ccccc12	none
O=C(NC1CCCC1)C(Cc1ccccc1)n1cccc1 (stereo not drawn)	none
Cc1cccc(NC(=O)c2cccnc2)c1	none
Cc1ccccc1C(=O)NC1CCN(Cc2nnnn2CCc2ccccc2)CC1	none
N#Cc1ccc(-c2cccnc2)nc1SCc1ccc(Cl)cc1Cl	CYP2C9 inhib 56.1
Cc1cn(-c2cc(C(=O)Nc3ccc(C)c(NC(=O)C(=O)c4c[nH]c5ccccc45)c3)cc(C(F)(F)F)c2)cn1	none (no result: CYP2C19 activ, CYP2C9 act, CYP2C19 inhib, CYP2C9 inhib)
COc1ccc(OC)c(/C(O)=C/C(=O)C(=O)Nc2ccccc2OC)c1	Cav32 inh -8.53
CCCCCCn1c(N(CC)CC)nc2c1c(=O)[nH]c(=O)n2C	none
O=C(NCc1cccs1)C(NS(=O)(=O)c1cccc2nsnc12)c1ccccc1 (stereo not drawn)	CYP2C9 inhib 55
O=C(CSc1nnc(-c2ccco2)c(-c2ccco2)n1)Nc1ccccc1	CYP2C9 inhib 73
Cc1nc2nc(-c3ccc(Cl)cc3)[nH]n2c(=O)c1C	none
CCc1ccc(Nc2nnc(SCc3cc(=O)n4ccsc4n3)s2)cc1	none (no result: Cav32 inh)
CCCCCCn1c(SCC(=O)c2c(N)n(C)c(=O)n(C)c2=O)nc2ccccc21	CYP2C9 inhib 74.6
CC(NS(=O)(=O)c1ccc(OCC(=O)N2CCOCC2)cc1)c1ccccc1 (stereo not drawn)	none (no result: CYP2C19 activ, CYP2C9 act, CYP2C19 inhib, CYP2C9 inhib)
CCC(C)NC(=O)C1CCCN(S(=O)(=O)c2ccc(-n3cnnn3)cc2)C1 (stereo not drawn)	none
Nc1nc(Nc2cccc(F)c2)nc2ccccc12	CYP2C19 inhib 62.1, CYP2C9 inhib 56.0
COc1cc(NC(=O)c2cccs2)c(C(=O)OCC(=O)NC(C)c2ccccc2)cc1OC (stereo not drawn)	CYP2C19 inhib 64, CYP2C9 inhib 90
O=C(c1cn(CC(=O)N2CCCC2)c2ccccc12)C1CCCCC1	CYP2C19 inhib 53.8, CYP2C9 inhib 50.5
O=C(C(Cl)Cl)N1c2ccccc2OCC1c1ccccc1 (stereo not drawn)	CYP2C19 inhib 78, CYP2C9 inhib 75 (no result: Cav32 inh)
CCOC(=O)C1=C(C)NC(C)=C(C(=O)OCC)C1c1ccc(O)cc1	CYP2C19 inhib 98, CYP2C9 inhib 98
CC(=O)c1cccc(NC(=O)N2CCC(c3nnc(SCC(N)=O)n3C)CC2)c1	none
Cc1ccc(NC(=O)CSc2nnc(-c3ccco3)c(-c3ccco3)n2)cc1	CYP2C19 inhib 98, CYP2C9 inhib 95
CCN1CCN(CCCNC(=O)C2CCCN(c3nnc(-n4cccc4)s3)C2)CC1 (stereo not drawn)	none
C#CCOCCOCCOCCNc1nc(N2CCOCC2)nc(N2CCN(C(=O)[C@H]([C@@H](C)CC)n3cc([C@@H](N)CC(C)C)nn3)CC2)n1	none (no result: CYP2C19 activ, CYP2C9 act, CYP2C19 inhib, CYP2C9 inhib)
Cc1ccc(-c2noc(CSc3ccccc3)n2)cc1	none
CC(=O)c1cccc(NC2c3ccccc3C(=O)N2Cc2ccc3c(c2)OCO3)c1 (stereo not drawn)	CYP2C9 inhib 61
CC(C)(C)OC(=O)CC[C@@H](C(=O)N1CCN(C(=O)OC(C)(C)C)CC1)n1cc(C(CO)NC(=O)OC(C)(C)C)nn1 (stereo partly drawn)	none (no result: CYP2C19 activ, CYP2C9 act, CYP2C19 inhib, CYP2C9 inhib)
OC(CCCCN1CCCCC1)c1ccccc1 (stereo not drawn)	none
Cc1ccc2c3c([nH]c2c1C)-c1nonc1CC3	none (no result: CYP2C19 activ, CYP2C9 act, CYP2C19 inhib, CYP2C9 inhib)
CCC(C(=O)N1CCN(S(C)(=O)=O)CC1)c1ccccc1 (stereo not drawn)	CYP2C19 inhib 83
Cc1ccc(C(C(=O)NC2CCCCC2)N2CCN(C(=O)c3ccco3)CC2)cc1 (stereo not drawn)	none
COc1ccc(C(=O)/C=C/c2ccc(OC)c(COc3ccc(F)cc3)c2)cc1	CYP2C9 inhib 52
Cc1ccccc1Nc1nc(N)nc(CSc2nc3ccccc3c(=O)n2C)n1	CYP2C19 inhib 68, CYP2C9 inhib 82
CN1CCN(/C(=N\S(=O)(=O)c2ccc(F)cc2)c2ccccc2)CC1	none (no result: Cav32 inh)
CCC(C)[C@@H](C(=O)N1CCNCC1)n1cc(CCCN=C(N)N)nn1 (stereo partly drawn)	none (no result: CYP2C19 activ, CYP2C9 act, CYP2C19 inhib, CYP2C9 inhib)
Cc1[nH]n(-c2ccccc2)c(=O)c1C(C[N+](=O)[O-])c1ccccc1Cl (stereo not drawn)	CYP2C19 inhib 88, CYP2C9 inhib 92
CCCCC1(C)Nc2ccccc2-c2nc3ccccc3n21 (stereo not drawn)	Cav32 inh -4.9, CYP2C19 inhib 81, CYP2C9 inhib 57
Cc1nnc2ccc(N3CCN(c4cccc(C(F)(F)F)c4)CC3)nn12	none
CCSc1n[nH]c(=O)[nH]c1=O	none
O=S(=O)(NC1CCCCCCC1)c1cccs1	CYP2C19 inhib 54
N#CC1=C(N)OC2=C(CC/C2=C\c2ccccc2)C1c1ccccc1 (stereo not drawn)	CYP2C9 inhib 70 (no result: Cav32 inh)
CCCc1c(C)c2c(C)[nH]nc2oc1=O	CYP2C19 inhib 62
CCCCCSc1nc(N2CCOCC2)c2c(c1C#N)CC(C)(C)OC2	CYP2C9 inhib 83
O=C(O)c1cc2nc(C3CC3)cc(C(F)(F)F)n2n1	none
O=C(ONC1=NCCCCC1)c1c(F)cccc1F	CYP2C19 inhib 91
CCOC(=O)Cn1c2ccccc2c2nc3ccccc3nc21	CYP2C19 inhib 58
Cc1ccc(-c2cc(N)n(Cc3ccc(Cl)cc3)n2)cc1	Cav32 inh -5, CYP2C19 inhib 83, CYP2C9 inhib 62
COc1ccc(CNn2c(-c3cccc(C)c3)nc3ccccc3c2=O)cc1OC	CYP2C19 inhib 81
C=CCn1c(CCNC(=O)c2cccs2)nnc1SCC(=O)c1ccc(Br)cc1	CYP2C19 inhib 51, CYP2C9 inhib 72
COc1ncccc1-c1nnn(-c2ccc(C)cc2)n1	none (no result: CYP2C19 activ, CYP2C9 act, CYP2C19 inhib, CYP2C9 inhib)

Bioassay records: PubChem BioAssay, several laboratories
